In PubChem BioAssay (Tox21) one finds Potency data, which are given here for 21 molecules.

Assay [1] is described as follows: qHTS assay to identify aromatase inhibitors - cell viability counter screen (AID 743084).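 Note: cells stimulated with testosterone during compound exposure; nearly all actives have a fitted effect of over 55% in size.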 Note: potency is the fitted concentration of half-maximal effect. For orientation: In qHTS, concentration-response curves come from the screen itself.
Assay [2] deals with Aryl hydrocarbon receptor (Homo sapiens) (UniProt P35869). In words: qHTS assay to identify small molecule that activate the aryl hydrocarbon receptor (AhR) signaling pathway (AID 743085).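 For activation: HG2L7.5c1 human HepG2 liver cells with stably integrated DRE-driven firefly reporter; series mostly up to about 70 µM.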 Note: nearly all actives have a fitted effect of over 15% in size. Note: potency is the fitted concentration of half-maximal effect. The essentials:
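Stably transfected human liver carcinoma cells (HG2L7.5c1; 20 DRE-firefly luciferase) were incubated 5 h, dosed, and kept 24 h at 37C. Agonism was scored from increased luciferase luminescence.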

Assay [3] is described as follows: qHTS assay to identify small molecule that activate the aryl hydrocarbon receptor (AhR) signaling pathway - cell viability counter screen (AID 743086). Note: nearly all actives have a fitted effect of over 45% in size. Note: potency is the fitted concentration of half-maximal effect. Put shortly:
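HepG2-AhR-luc (HG2L7.5c1) cells, 4000/well, treated 24 h at 37 C with compound; viability measured as CellTiter-Fluor fluorescence after 30 min in the same wells as the luciferase read.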

The target in assay [4] is Peroxisome proliferator-activated receptor gamma (Homo sapiens) (UniProt P37231). In words: qHTS assay to identify small molecule agonists of the peroxisome proliferator-activated receptor gamma (PPARg) signaling pathway (AID 743094; active = well fitted activation curve with a large enough effect in the signal ratio in the repeat runs, not every such curve was filed as active; the % refers to the signal ratio). Put shortly: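 Agonist activity was taken from a beta-lactamase reporter (FRET substrate, 1 h at room temperature) in HEK293H cells carrying a PPARg UAS-bla construct. Compounds in DMSO were incubated 17 h at 37C after a 5 h cell pre-incubation.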

Assay [5] in a line: qHTS assay to identify small molecule antagonists of the peroxisome proliferator-activated receptor gamma (PPARg) signaling pathway - cell viability counter screen (AID 743194). Note: nearly all actives have a fitted effect of over 55% in size. Note: potency is the fitted concentration of half-maximal effect. The essentials: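 Cytotoxicity counter screen in PPARg-bla HEK293H cells, same wells as reporter assay. Compounds plus 50 nM rosiglitazone (final) for 17 h at 37 C, then viability read by CellTiter-Glo luminescence.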

Assay [6] is described as follows: qHTS assay for small molecule agonists of the antioxidant response element (ARE) signaling pathway - cell viability counter screen (AID 743203; calls by dose curve; note: nearly all actives have a fitted effect of over 55% in size; note: potency is the fitted concentration of half-maximal effect). The essentials: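 Viability counter screen: CellTiter-Glo luminescence, read after 30 min at room temperature, in ARE-bla HepG2 wells. Compound exposure lasted 16 h at 37C/5% CO2, following a 5 h pre-incubation of the cells after plating.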

Assay [7] can be described thus: qHTS assay for small molecule activators of the heat shock response signaling pathway - cell viability counter screen (AID 743209). Note: nearly all actives have a fitted effect of over 50% in size. Note: potency is the fitted concentration of half-maximal effect. Put shortly: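 Cytotoxicity counter screen run in the same wells as the heat-shock bla reporter assay: HeLa HSE-bla cells, 5 h compound exposure at 37 C, viability read by CellTiter-Glo luminescence.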
Assay [8] is described as follows: qHTS assay for small molecule activators of the heat shock response signaling pathway (AID 743210; active = well fitted activation curve with a large enough effect in the signal ratio in the repeat runs, with a control signal flat, not every such curve was filed as active; the % refers to the signal ratio; note: potency is the fitted concentration of half-maximal effect; for activation: series mostly up to about 63 µM). Put shortly: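 Beta-lactamase reporter read-out: FRET substrate fluorescence after 2.5 h at RT, following 5 h compound treatment at 37 C of HeLa cells carrying HSE-driven bla reporter; quantitative HTS format.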
Assay [9] in a line: qHTS assay for small molecule agonists of the antioxidant response element (ARE) signaling pathway (AID 743202; active = well fitted activation curve with a large enough effect in the signal ratio in the repeat runs, not every such curve was filed as active; the % refers to the signal ratio; note: potency is the fitted concentration of half-maximal effect). Put shortly: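 HepG2 ARE-bla reporter line, 2,000 cells/well; 5 h preincubation 37 C/5% CO2; compound (DMSO) 16 h 37 C; B/G FRET substrate 2 h RT; fluorescence intensity.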
In assay [10] the target is Peroxisome proliferator-activated receptor gamma (Homo sapiens) (UniProt P37231). In words: qHTS assay to identify small molecule antagonists of the peroxisome proliferator-activated receptor gamma (PPARg) signaling pathway (AID 743191; calls by dose curve; note: series mostly up to about 63 µM; nearly all actives have a fitted effect of over 30% in size). Put shortly: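 GeneBLAzer PPARg UAS-bla HEK293H cells, 5 h post-plating, exposed to compounds 17 h at 37C. LiveBLAzer B/G FRET substrate added for 1 h at room temperature; beta-lactamase reporter read by fluorescence intensity.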

Several values for one entry are separate records, joined by “and”; a condition that tells them apart may be missing. Equal values may be shown once. Results filed as inconclusive are left out. The source holds several records for some structures; these can differ, active in one and inactive in another. Activity calls are given as the source filed them. Unless noted, calls come from the whole dose curve; as a rule, active = well fitted curve in the direction sought with a large enough effect in the repeat runs; inconclusive = weak or mixed curves; inactive = no such curve, though single readings can be large; an effect the other way counts as inactive or inconclusive.

Chain of Aryl hydrocarbon receptor (Homo sapiens) (P35869 whole entry, looked up): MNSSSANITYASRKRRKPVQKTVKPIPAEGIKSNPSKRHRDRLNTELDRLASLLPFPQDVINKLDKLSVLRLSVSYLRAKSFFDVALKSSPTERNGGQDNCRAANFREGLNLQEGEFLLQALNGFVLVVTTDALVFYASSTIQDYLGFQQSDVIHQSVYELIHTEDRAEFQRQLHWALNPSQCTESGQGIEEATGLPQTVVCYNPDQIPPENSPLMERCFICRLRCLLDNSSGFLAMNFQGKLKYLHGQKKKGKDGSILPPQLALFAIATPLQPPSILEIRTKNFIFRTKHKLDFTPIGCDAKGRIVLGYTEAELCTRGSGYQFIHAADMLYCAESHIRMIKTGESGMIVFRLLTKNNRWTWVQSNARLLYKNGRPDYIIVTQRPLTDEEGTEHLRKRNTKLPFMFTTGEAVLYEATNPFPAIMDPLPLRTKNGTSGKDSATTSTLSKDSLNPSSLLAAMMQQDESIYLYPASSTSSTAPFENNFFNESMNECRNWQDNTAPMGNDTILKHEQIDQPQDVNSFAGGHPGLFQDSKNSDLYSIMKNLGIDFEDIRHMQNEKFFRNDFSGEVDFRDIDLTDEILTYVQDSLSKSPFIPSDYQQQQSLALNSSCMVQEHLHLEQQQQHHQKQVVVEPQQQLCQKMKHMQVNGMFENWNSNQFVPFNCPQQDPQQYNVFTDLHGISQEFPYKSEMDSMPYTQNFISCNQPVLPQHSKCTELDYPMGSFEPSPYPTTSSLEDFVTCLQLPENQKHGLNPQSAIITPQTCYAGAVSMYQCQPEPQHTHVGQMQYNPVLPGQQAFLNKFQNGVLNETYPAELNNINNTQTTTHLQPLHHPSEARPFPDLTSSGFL
Chain of Peroxisome proliferator-activated receptor gamma (Homo sapiens) (P37231 whole entry, looked up): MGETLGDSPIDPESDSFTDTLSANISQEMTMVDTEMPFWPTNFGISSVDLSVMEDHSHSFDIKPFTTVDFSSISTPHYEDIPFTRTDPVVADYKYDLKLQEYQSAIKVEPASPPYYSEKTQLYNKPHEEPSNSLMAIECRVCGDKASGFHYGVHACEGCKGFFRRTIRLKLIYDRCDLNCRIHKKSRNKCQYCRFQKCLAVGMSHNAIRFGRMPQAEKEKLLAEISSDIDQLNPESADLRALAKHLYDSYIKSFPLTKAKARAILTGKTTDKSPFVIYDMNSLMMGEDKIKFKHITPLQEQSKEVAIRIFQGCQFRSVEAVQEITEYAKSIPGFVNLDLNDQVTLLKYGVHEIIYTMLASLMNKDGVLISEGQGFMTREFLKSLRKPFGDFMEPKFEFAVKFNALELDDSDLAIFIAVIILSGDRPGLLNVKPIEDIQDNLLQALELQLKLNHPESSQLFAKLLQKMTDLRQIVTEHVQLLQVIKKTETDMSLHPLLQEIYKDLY

Turning to `O=C(O[C@@H]1Cc2c(O)cc(O)cc2O[C@@H]1c1cc(O)c(O)c(O)c1)c1cc(O)c(O)c(O)c1`, the Potency in assay [1] is 30.7 µM (active) and 46.8 µM (active); in assay [3], 34.4 µM (active) and 41.7 µM (active). The Potency result in assay [2], in [4], in assay [5], in assay [6], in [7] and in [8] was “inactive” in each case.
For `CO[Si](OC)(OC)c1ccccc1`, the Potency entry in assay [1], in [2], in assay [3], in [4], in assay [5] and in assay [6] was “inactive” throughout. For the same molecule, in assay [8], the Potency result is “inactive”.
Consider `O=c1n(CC2CO2)c(=O)n(CC2CO2)c(=O)n1CC1CO1` (stereo not given), for which the Potency entry was “inactive and 34.2 µM (active)” in assay [1]; 4.33 µM (active) in [9]; 35.8 µM (active) and 43.6 µM (active) in [8]. The Potency entry in assay [2], in assay [3], in assay [5] and in [6] was “inactive” each time.
For the molecule `CC(N)=O`, the Potency result in [1], in [2], in assay [3], in assay [4], in assay [9] and in assay [6] was “inactive” throughout. In addition, the Potency result in assay [7] and in assay [8] was “inactive” each time.
In the case of `CCCCCC(=O)O[C@]1(C(C)=O)CC[C@H]2[C@@H]3CCC4=CC(=O)CC[C@]4(C)[C@H]3CC[C@@]21C`, the Potency entry in assay [1], in assay [2], in assay [3], in [4] and in assay [7] was “inactive” throughout. Moreover, the Potency in assay [6] was 54.1 µM (active).
Regarding `O=C(Nc1ccccc1SSc1ccccc1NC(=O)c1ccccc1)c1ccccc1`, the Potency in assay [1] was 15.4 µM (active) and 48.6 µM (active); in assay [2], 30.8 µM (active) and 34.4 µM (active). For the same molecule, the Potency entry in [3], in assay [5] and in [6] was “inactive” throughout.
As for `CCC(C)(C)C(=O)O[C@H]1C[C@@H](C)C=C2C=C[C@H](C)[C@H](CC[C@@H]3C[C@@H](O)CC(=O)O3)[C@H]21`, the Potency result in assay [1], in assay [2], in [3], in assay [4], in [5] and in [6] was “inactive” each time. In [7], the Potency is 54.9 µM (active).
Turning to `CCCN[C@H]1CCc2nc(N)sc2C1`, the Potency result in assay [1], in assay [2], in [3], in assay [5], in assay [9] and in assay [6] was “inactive” in each case.
As for `Cc1ccc(S(=O)(=O)Oc2ccc(N=Nc3ccc(-c4ccc(N=Nc5c(O)ccc6cc(S(=O)(=O)O)cc(S(=O)(=O)O)c56)c(C)c4)cc3C)cc2)cc1`, the Potency in [1] is 10.9 µM (active) and 10 µM (active); in assay [3], 9.73 µM (active) and 14.1 µM (active). The Potency entry in [2], in assay [5], in [6], in assay [7] and in assay [8] was “inactive” each time.
As for `O`, the Potency result in assay [1], in assay [2], in assay [3], in assay [5], in assay [9] and in [6] was “inactive” each time. In assay [7], the Potency entry was “inactive”.
For `N[C@@H]1CONC1=O`, the Potency entry in assay [1], in [2], in assay [3], in assay [5], in [9] and in [6] was “inactive” throughout. Also, the Potency entry in assay [7] and in [8] was “inactive” in each case.
Turning to `COc1ccc(CCN2CCC(Nc3nc4ccccc4n3Cc3ccc(F)cc3)CC2)cc1`, the Potency in assay [1] was 26.6 µM (active) and 12.5 µM (active); in assay [3] it was 23.7 µM (active) and 9.9 µM (active); in [5], 4.46 µM (active) and 26.6 µM (active); in assay [6], 6.25 µM (active) and 26.6 µM (active). Also, the Potency result in assay [2] and in assay [8] was “inactive” throughout.
As to `CC(C)(C)c1cc(C(C)(C)C)c(O)c(C(C)(C)C)c1`, the Potency result in [1], in assay [2], in assay [3], in assay [5] and in assay [6] was “inactive” throughout. The Potency in [7] is 54.9 µM (active) and 49 µM (active).
Turning to `CCCC(=O)c1ccccc1`, the Potency result in [1], in assay [2], in assay [4], in assay [5], in assay [9] and in assay [6] was “inactive” in each case. In addition, the Potency entry in assay [7] and in [8] was “inactive” throughout.
`Oc1c(Cl)cc(Cl)cc1Sc1cc(Cl)cc(Cl)c1O`: the Potency result in assay [2], in assay [3] and in [8] was “inactive” each time. Besides, the Potency in assay [7] is 43.8 µM (active) and 49 µM (active) and inactive.
Take `C/C=C/c1ccc(OCC)c(O)c1`: the Potency result in assay [1], in assay [3], in assay [4], in [10], in [9] and in assay [6] was “inactive” throughout. Further, the Potency result in assay [8] is “inactive”.
`C#CC(C)(CC)OC(=O)c1ccccc1C(=O)O` (stereo not given): the Potency entry in [10], in assay [5], in [9], in assay [6], in assay [7] and in assay [8] was “inactive” each time.
With `CC[C@]1(O)C[C@@H]2CN(CCc3c([nH]c4ccccc34)[C@@](C(=O)OC)(c3cc4c(cc3OC)N(C)[C@H]3[C@@](O)(C(=O)OC)[C@H](OC(C)=O)[C@]5(CC)C=CCN6CC[C@]43[C@@H]65)C2)C1`, the Potency result in assay [2], in [5], in assay [6] and in [8] was “inactive” throughout. Besides, in assay [3], the Potency is 16.8 µM (active) and 15 µM (active).
`OCCOCCN1CCN(C(c2ccccc2)c2ccc(Cl)cc2)CC1` (stereo not given): the Potency entry in assay [1], in [4], in assay [5], in assay [9], in assay [6] and in assay [7] was “inactive” each time.
For `COc1ccc(CCN(C)CCCC(C#N)(c2ccc(OC)c(OC)c2)C(C)C)cc1OC` (stereo not given), the Potency in [1] was 27.3 µM (active). Further, in assay [5], the Potency entry is “inactive”.
Take `O=C1Nc2ccccc2C1(c1ccc(O)cc1)c1ccc(O)cc1`: the Potency result in assay [2], in [5], in assay [6] and in assay [8] was “inactive” each time.
